Data on 16 compounds can be found in PubChem BioAssay.

The source made the active and inactive calls. Unless noted, the rule behind the calls is not given here.

Assay [1] concerns XIP peptide (Xip251-270) binding. In words: small-molecule binders of XIP peptide, primary screen, biochemical, small-molecule microarray, fluorescence 635/667 nm, 0.1 µg/mL protein (AID 1182). The note with it: fluorescent protein binding, 635 nm, higher = more signal, called active from +8 up or from −8 down.
The next assay has as its system XIP peptide (Xip251-270). In words: small-molecule binders of XIP peptide, primary screen, biochemical, small-molecule microarray, fluorescence 635/667 nm, 0.5 µg/mL protein (AID 1183). The settings on record: small-molecule microarray binding, fluorescence 635 nm; higher = more signal.
Assay [2] is described as follows: Plasmodium falciparum growth inhibition, primary screen, strain 3D7, DAPI fluorescence, 100 nL (AID 1184).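 Note: parasites grown inside human red blood cells in medium with human serum.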 The note with it: P. falciparum 3D7 growth, 3 d, higher = more signal.
Assay [3] deals with Homeobox protein Hox-A13 (Mus musculus) (UniProt Q62424). The experiment in a line: inhibitors of HoxA13-DNA binding, primary screen, biochemical, fluorescence polarization, labeled oligonucleotide (AID 1185). The settings on record: 15 min, higher = more signal, called active from +8 up or from −8 down.
Assay [4] can be described thus: inhibitors of hydroxyurea-induced Chk1 phosphorylation, primary screen, imaging, HeLa, phospho-Chk1 antibody, percent positive cells (AID 1186). The settings on record: hydroxyurea-induced phospho-Chk1 immunofluorescence imaging, higher = more signal.
Assay [5] is described as follows: inhibitors of hydroxyurea-induced Chk1 phosphorylation, primary screen, imaging, HeLa, phospho-Chk1 nuclear intensity (AID 1187). The note with it: hydroxyurea-induced phospho-Chk1 immunofluorescence imaging, higher = more signal.

Chain of Homeobox protein Hox-A13 (Mus musculus) (Q62424 whole entry, looked up): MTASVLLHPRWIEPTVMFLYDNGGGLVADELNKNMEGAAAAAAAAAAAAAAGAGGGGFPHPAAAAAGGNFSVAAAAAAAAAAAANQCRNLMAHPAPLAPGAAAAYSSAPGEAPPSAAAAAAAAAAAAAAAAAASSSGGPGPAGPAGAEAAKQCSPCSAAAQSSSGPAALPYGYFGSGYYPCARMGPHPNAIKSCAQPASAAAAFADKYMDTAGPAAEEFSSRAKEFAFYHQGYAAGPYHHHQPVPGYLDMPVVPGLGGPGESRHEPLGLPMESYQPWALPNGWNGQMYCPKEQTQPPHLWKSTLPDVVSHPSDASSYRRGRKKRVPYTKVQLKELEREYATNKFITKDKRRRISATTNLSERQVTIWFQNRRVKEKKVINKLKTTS

With `O=C1C2C=CC(C(O)c3cccc4ccccc34)N(Nc3ccccc3)C2C(=O)N1c1ccccc1` (stereo unspecified), the results for the composite z-score (in assay [1]; in the assay on XIP peptide (Xip251-270)) were 0.179 (inactive) and 0.807, respectively. Besides, the z-score is -0.176 in assay [2], -0.231 (inactive) in assay [3], 0.107 (inactive) in assay [4] and -0.294 (inactive) in assay [5].

`O=C(NCc1ccccc1)[C@]1(Cc2ccccc2)N=C(c2ccc(OCCCO)cc2)O[C@@H]1c1ccccc1`: the composite z-score in assay [1] was 0.0268 (inactive); in the assay on XIP peptide (Xip251-270) it was 0.117. Further, the z-score in assay [2] is -2.18; in assay [3], -2.75 (inactive); in assay [4], -0.875 (inactive); in assay [5] it was -1.17 (inactive).

As to `CC1CC/C=C\[C@H]2OC34C=CCN(c5ccc(Cl)cc5)C(=O)[C@H]3N(C(CO)C(C)C)C(=O)[C@]4(C)C2C(=O)O1` (stereo partly specified), the composite z-score in assay [1] was -0.279 (inactive); in the assay on XIP peptide (Xip251-270), 0.277. The z-score in assay [2] is -0.0809; in assay [3] it was -5.44 (inactive); in assay [4], -0.466 (inactive); in assay [5], -0.512 (inactive).

Turning to `CC(C)C(CO)N1C(=O)[C@@H]2[C@H]3C(=O)OCC=C[C@H]3OC23C=CCN(Cn2nnc4ccccc42)C(=O)[C@@H]13` (stereo partly specified), the composite z-score was -0.406 (inactive) in assay [1] and -0.705 in the assay on XIP peptide (Xip251-270). Also, the z-score in assay [2] was -0.229; in assay [3] it was -3.05 (inactive); in assay [4], 0.123 (inactive); in assay [5] it was 0.11 (inactive).

Consider `COc1ccc([Si](C)(C)[C@@H]2[C@@H](CCO)O[C@]3(C(=O)N(Cc4cccc(N5C(=O)COc6ccccc65)c4)c4ccccc43)[C@H]2C)cc1`, for which the composite z-score in assay [1] is -0.417 (inactive); in the assay with XIP peptide (Xip251-270), 0.763. Also, the z-score is -2.78 in assay [2], -1.01 (inactive) in assay [3], -1.02 (inactive) in assay [4] and -1.18 (inactive) in assay [5].

For the compound `C=CCC(OC(C)=O)[C@@H]1[C@@H](N(Cc2cccc3ccccc23)C(=O)c2ccc(C)cc2)c2cc(OCCCO)ccc2N1C(=O)c1ccc2ccccc2c1` (stereo partly specified), the composite z-score was 0.591 (inactive) in assay [1] and 0.52 in the assay with XIP peptide (Xip251-270). The z-score in assay [2] is -2.2; in assay [3] it was -0.0802 (inactive); in assay [4] it was -0.995 (inactive); in assay [5], -0.761 (inactive).

As for `COCCOC(=O)N1C(=O)[C@@]2(c3cc(C#CC4(O)CCCCCC4)ccc31)[C@H](C(=O)NC[C@H](O)c1ccccc1)[C@H]1C(=O)O[C@H](c3ccccc3)[C@H](c3ccccc3)N1[C@@H]2c1ccc(OCCO)cc1`, the composite z-score in assay [1] was -0.274 (inactive); in the assay on XIP peptide (Xip251-270), 0.624. The z-score in assay [2] was -1.19; in assay [3] it was -0.375 (inactive); in assay [4], 0.0542 (inactive); in assay [5], 0.167 (inactive).

On to `COC(=O)[C@@]1(Cc2ccc(OC)cc2)[C@H]2c3cc(C(=O)N(C)C)n(Cc4cc(F)c(F)c(F)c4)c3C[C@H]2CN1C(=O)c1ccccc1`, for which the composite z-score was 0.0306 (inactive) in assay [1] and 0.577 in the assay on XIP peptide (Xip251-270). In addition, the z-score in assay [2] was -1.81; in assay [3], -1.93 (inactive); in assay [4], 0.102 (inactive); in assay [5], -0.186 (inactive).

Consider `COCCOC(=O)N1C(=O)[C@@]2(c3cc(C#Cc4ccc(OC)cc4)ccc31)[C@H](C(=O)N1CCc3cc(OC)c(OC)cc3C1)[C@H]1C(=O)O[C@H](c3ccccc3)[C@H](c3ccccc3)N1[C@@H]2c1ccc(OCCO)cc1`, for which the composite z-score in assay [1] was -0.266 (inactive); in the assay with XIP peptide (Xip251-270) it was 0.688. In addition, the z-score was -2.22 in assay [2], 2.6 (inactive) in assay [3], 0.0413 (inactive) in assay [4] and 0.277 (inactive) in assay [5].

As to `COc1ccc(C#Cc2ccc3c(c2)[C@]2(C(=O)N3)[C@H](C(=O)O)[C@H]3C(=O)O[C@H](c4ccccc4)[C@H](c4ccccc4)N3[C@@H]2c2ccc(OCCO)cc2)cc1`, the composite z-score in assay [1] is 2.6 (inactive); in the assay on XIP peptide (Xip251-270), 0.701. Besides, the z-score in assay [2] was -1.78; in assay [3] it was -5.22 (inactive); in assay [4] it was 0.573 (inactive); in assay [5] it was 0.862 (inactive).

On to `C[N+](C)(C)CCCCCCNC(=O)[C@H]1C[C@H]2C(=O)N3CCC[C@H]3C(=O)N2[C@H]1c1cccc(OCCO)c1`, for which the results for the composite z-score (in assay [1]; in the assay with XIP peptide (Xip251-270)) were 0.883 (inactive) and 0.713, respectively. The z-score was 0.14 in assay [2], -3.94 (inactive) in assay [3], 0.372 (inactive) in assay [4] and 0.182 (inactive) in assay [5].

As for `COCCOC(=O)N1C(=O)[C@@]2(c3cc(C#Cc4ccc(OC)cc4)ccc31)[C@H](C(=O)N1CCc3cc(OC)c(OC)cc3C1)[C@H]1C(=O)O[C@H](c3ccccc3)[C@H](c3ccccc3)N1[C@@H]2c1ccc(O)cc1`, the composite z-score in assay [1] was 1.64 (inactive); in the assay on XIP peptide (Xip251-270) it was 0.759. The z-score in assay [2] was -1.65; in assay [3], -0.63 (inactive); in assay [4] it was -0.241 (inactive); in assay [5] it was -0.261 (inactive).

For the compound `NC(=O)[C@H]1[C@@H]2C(=O)O[C@@H](c3ccccc3)[C@@H](c3ccccc3)N2[C@@H](c2ccc(O)cc2)[C@]12C(=O)Nc1ccc(C#CC3(O)CCCCCC3)cc12`, the composite z-score was 0.366 (inactive) in assay [1] and 0.836 with XIP peptide (Xip251-270). Moreover, the z-score in assay [2] was -1.85; in assay [3], -1.28 (inactive); in assay [4] it was 0.526 (inactive); in assay [5] it was 0.301 (inactive).

With `NC(=O)NCC#Cc1ccc2c(c1)[C@]1(C(=O)N2)[C@H](c2ccc(O)cc2)N2[C@H](c3ccccc3)[C@H](c3ccccc3)OC(=O)[C@H]2[C@@H]1C(N)=O`, the composite z-score in assay [1] was -0.0765 (inactive); with XIP peptide (Xip251-270) it was 0.603. In addition, the z-score is 0.637 in assay [2], -4.21 (inactive) in assay [3], -0.681 (inactive) in assay [4] and -0.878 (inactive) in assay [5].

As to `O=C1O[C@H](c2ccccc2)[C@H](c2ccccc2)N2[C@H]1[C@@H](C(=O)N1CCN(c3ncccn3)CC1)[C@]1(C(=O)Nc3ccc(C#CCCO)cc31)[C@H]2c1ccc(OCCO)cc1`, the composite z-score is 0.756 (inactive) in assay [1] and 0.853 with XIP peptide (Xip251-270). Besides, the z-score is -1.9 in assay [2], -0.587 (inactive) in assay [3], 0.177 (inactive) in assay [4] and 0.923 (inactive) in assay [5].

Regarding `O=C1C2C=CC(C(O)c3ccc(Br)cc3)N(Nc3ccccc3)C2C(=O)N1c1ccccc1` (stereo unspecified), the values for the composite z-score (in assay [1]; in the assay with XIP peptide (Xip251-270)) were 0.65 (inactive) and 0.324, respectively. Further, the z-score in assay [2] is -0.18; in assay [3], -3.62 (inactive); in assay [4], 0.348 (inactive); in assay [5], 0.453 (inactive).
